ST2 IL33 inh – IL1RL1 inhibition; Q01638; AlphaLISA ST2-Fc/biotin-IL-33 interaction, 1 h; inhibition, % for hits at 17 µM; 2.3% of 78,000 active; in the data active means inhibition above about 30%
Target sequence (Q01638 whole entry, looked up): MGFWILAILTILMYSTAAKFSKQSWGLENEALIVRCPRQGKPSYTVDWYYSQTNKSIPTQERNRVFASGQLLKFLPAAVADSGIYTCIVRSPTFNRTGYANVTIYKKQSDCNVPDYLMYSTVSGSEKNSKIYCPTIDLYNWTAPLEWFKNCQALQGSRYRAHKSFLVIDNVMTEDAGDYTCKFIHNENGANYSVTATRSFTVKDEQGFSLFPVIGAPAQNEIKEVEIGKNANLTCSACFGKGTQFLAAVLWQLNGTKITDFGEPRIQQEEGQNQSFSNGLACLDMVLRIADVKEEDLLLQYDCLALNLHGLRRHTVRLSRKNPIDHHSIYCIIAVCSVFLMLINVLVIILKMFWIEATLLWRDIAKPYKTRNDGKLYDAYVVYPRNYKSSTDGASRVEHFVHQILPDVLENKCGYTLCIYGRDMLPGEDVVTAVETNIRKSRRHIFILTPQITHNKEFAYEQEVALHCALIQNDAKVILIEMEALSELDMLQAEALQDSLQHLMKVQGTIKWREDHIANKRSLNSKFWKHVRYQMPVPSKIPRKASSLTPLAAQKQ
The depositor's hits bear a star; ! = not active in a repeat. The full list was thinned out, with hits kept by preference.

Screening O=C(NCc1ccccn1)c1ccc2c(c1)N(Cc1c(F)cccc1Cl)C(=O)CS2 returned ST2 IL33 inh inactive.
Screening COc1cc(/C=C2\Sc3ccccc3C2=O)cc([N+](=O)[O-])c1O returned ST2 IL33 inh 30%*.
For CCC1CCCCN1CCCNC(=O)c1cc2cc3ccc(Cl)cc3nc2o1 (stereo not drawn) the results were ST2 IL33 inh inactive.
O=C(NC1CCCCCCC1)C1c2ccccc2C(=O)N1CCCN1CCOCC1 (stereo not drawn) was read as ST2 IL33 inh inactive.
For COc1cc(/C=C2/C(=O)N(c3ccc(Cl)c(Cl)c3)N=C2C)cc(OC)c1O the results were ST2 IL33 inh 35%*.
`Cc1ccccc1OCC(=O)Nc1ccc(I)cc1Cl` gave ST2 IL33 inh inactive.
CN(C)c1ccc(NC(=O)CCC(=O)O)cc1 was read as ST2 IL33 inh 51%*.
Cc1ccc(/C=c2\sc3nnc(-c4ccccc4Cl)n3c2=O)o1 was read as ST2 IL33 inh 37%*.
Screening CN1CCN(C(=O)CN(Cc2ccccc2)S(=O)(=O)c2cc(Cl)ccc2Cl)CC1 returned ST2 IL33 inh inactive.
For O=[N+]([O-])c1cccc(NS(=O)(=O)c2cc(Cl)ccc2Cl)c1 the results were ST2 IL33 inh inactive.
Screening COc1ccc(CNS(=O)(=O)c2cccc3cccnc23)cc1 returned ST2 IL33 inh inactive.
`COc1ccc(Nc2nnc(-c3ccc(C)c(S(=O)(=O)N(C)C)c3)c3ccccc23)cc1` gave ST2 IL33 inh inactive.
For CCc1nc(C)sc1CNC(=O)c1cnc2ccnn2c1C the results were ST2 IL33 inh inactive.
Cc1cc(Nc2ccc(O)cc2)c2cc(Cl)ccc2n1 was read as ST2 IL33 inh inactive.
`COc1ccc(/C=c2\sc3nc4ccccc4n3c2=O)cc1O` gave ST2 IL33 inh 50%*.
O=C(O)CCCCCNC(=O)/C(=C/c1ccc2c(c1)OCO2)NC(=O)c1ccco1 was read as ST2 IL33 inh inactive.
Screening Cc1nc2ccccc2c(=O)n1CCCO returned ST2 IL33 inh inactive.
For COC(=O)C1=C(C(=O)OC)C2(OC1c1ccc(C)c(Cl)c1)C(=O)c1ccccc1C2=O (stereo not drawn) the results were ST2 IL33 inh inactive.
For Cc1cc(C)cc(C(=O)N(c2ccc(Br)cc2)C2C=CS(=O)(=O)C2)c1 (stereo not drawn) the results were ST2 IL33 inh inactive.
CCOC(=O)Cn1c(=O)n(-c2ccc(C)c(C)c2)c2nc(-c3ccc(OC)cc3)nc(C(N)=O)c21 was read as ST2 IL33 inh inactive.
`O=[N+]([O-])c1ccccc1Oc1ccccc1` gave ST2 IL33 inh 30%*.
Screening CCc1ccc(-n2c(CN3CCN(C(=O)Nc4ccc5c(c4)CCC5)CC3)nc3cccnc32)cc1 returned ST2 IL33 inh inactive.
CC(=O)NC(=O)c1cc2cc(Br)ccc2oc1=Nc1cccc(F)c1 was read as ST2 IL33 inh inactive.
`Cc1ccc(-n2c(=O)c3sccc3n(CC(=O)NC3CCCC3)c2=O)cc1F` gave ST2 IL33 inh inactive.
N#CC1=C(SCC(N)=O)NC(=O)C(C#N)C12CCCCC2 (stereo not drawn) was read as ST2 IL33 inh inactive.
For Cc1ccc(-n2c(SC(C)c3ccccc3)nc3c(c2=O)SCC3)cc1 (stereo not drawn) the results were ST2 IL33 inh 31%*!.
CCCCN(CCCC)S(=O)(=O)c1cc(Br)cc2c1N(C(=O)C1CC1)CC2 was read as ST2 IL33 inh inactive.
`CC1CC(=O)Nc2cc([N+](=O)[O-])ccc2N1` (stereo not drawn) gave ST2 IL33 inh inactive.
`Cc1nc2c(c(=O)n(Cc3ccccc3)c(=O)n2C)n1Cc1ccccc1` gave ST2 IL33 inh inactive.
Screening O=C(Nc1ccc2c(c1)CCC2)c1cc(-c2ccncc2)nc2ccccc12 returned ST2 IL33 inh inactive.
CC1=NN(c2ccccc2)C(=O)/C1=C/c1ccccc1OCc1ccc(C(=O)O)cc1 was read as ST2 IL33 inh inactive.
Screening COc1cc(-c2nc3sc4c(c3c(=O)[nH]2)CCCC4)ccc1O returned ST2 IL33 inh inactive.
CC(C)c1ccc(/C=C2\Sc3ccccc3C2=O)cc1[N+](=O)[O-] was read as ST2 IL33 inh inactive.
COc1ccc(-c2[nH]c3ccccc3c2C(C[N+](=O)[O-])c2ccco2)cc1 (stereo not drawn) was read as ST2 IL33 inh inactive.
For Cc1nn(-c2ccccc2)c2c1C(c1cccnc1)C(C#N)=C(N)O2 (stereo not drawn) the results were ST2 IL33 inh inactive.
Screening Cc1nonc1CN(C)C(=O)CCNC(=O)c1ccccc1F returned ST2 IL33 inh inactive.
O=C(c1ccc2c(c1)C1C=CCC1C(c1ccc([N+](=O)[O-])cc1)N2)N1CCCC1 (stereo not drawn) was read as ST2 IL33 inh 40%*.
O=C(Cc1cccs1)N1CCc2c(c(C(=O)N3CCOCC3)nn2CCCc2ccccc2)C1 was read as ST2 IL33 inh inactive.
`CC1=C(C(=O)Nc2nc3ccccc3s2)C(c2ccc(Cl)cc2)C2=C(CCCC2=O)N1` (stereo not drawn) gave ST2 IL33 inh inactive.
Cc1cccc(OCc2nnc(SCC(=O)Nc3ccc(C)c(C)c3)o2)c1 was read as ST2 IL33 inh inactive.
CCN(CC)CCNC(=O)C1(O)c2cc(Br)ccc2NC(=O)N1c1ccccc1 (stereo not drawn) was read as ST2 IL33 inh 31%*!.
COc1ccc(CN2CCCN(C)CC2)cc1C was read as ST2 IL33 inh inactive.

High-throughput results (PubChem)
